For orientation: AC50 means the concentration at which the activity in the assay is half-maximal.

The values below come from PubChem BioAssay (EPA / NIEHS).

Calls of active or inactive are those of the source. How the source made its calls: active means hit-call score of the fitted dose curve at least 0.9, where 1 is the maximum; inactive means score below 0.9.

Details in all cases: mRNA level, 48 h; actives raise or lower the signal
Read-out in test [1]: Ezrin (EZR), EZR (gene 7430)
Nature of the test: LTEA_HepaRG_EZR: Life Technologies and Expression Analysis (LTEA) Assay for Ezrin (EZR) using HepaRG (AID 2283491). The method, boiled down: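 EZR transcript levels came from Fluidigm qRT-PCR and were normalized to three housekeeping genes after 48 h chemical exposure of HepaRG cells. Dosing used an 8-point half-log series with a 100 uM top concentration in 0.5% DMSO, tested in duplicate; both directions were fitted versus vehicle.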

Read-out in test [2]: Cytochrome P450 3A7 (Homo sapiens) (UniProt P24462)
Kind of test: LTEA_HepaRG_CYP3A7: Life Technologies and Expression Analysis (LTEA) Assay for CYP3A7 using HepaRG (AID 2283492). The procedure, abridged:
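Cells were thawed, plated, cultured 48 h, then treated for a further 48 h with chemicals (eight-point half-log series from 100 uM, 0.5% DMSO). RNA was isolated and CYP3A7 expression quantified by qRT-PCR normalised to ACTB, GAPDH and POLR2A.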

Read-out in test [3]: Fatty Acid-Binding Protein 1 (FABP1), FABP1 (gene 2168)
Kind of test: LTEA_HepaRG_FABP1: Life Technologies and Expression Analysis (LTEA) Assay for Fatty Acid-Binding Protein 1 (FABP1) using HepaRG (AID 2283494). The method, boiled down:
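Differentiated human HepaRG cells exposed 48 h in serum-free induction medium to eight half-log concentrations up to 100 uM (0.5% DMSO), duplicate. FABP1 mRNA by qRT-PCR, normalised to ACTB, GAPDH, POLR2A; bidirectional fitting against DMSO.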

Read-out in test [4]: Cytochrome P450 7A1 (Homo sapiens) (UniProt P22680)
Kind of test: LTEA_HepaRG_CYP7A1: Life Technologies and Expression Analysis (LTEA) Assay for Cytochrome P450 7A1 (CYP7A1) using HepaRG (AID 2283496). The method, boiled down: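 HepaRG cells plated 48 h, then switched to serum-free induction medium and exposed in duplicate for 48 h to 8-point half-log series from 100 uM in 0.5% DMSO. CYP7A1 mRNA by qRT-PCR (TaqMan), normalized to ACTB/GAPDH/POLR2A; bidirectional fit versus DMSO.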

Read-out in test [5]: Glutathione S-Transferase (GSTA2), GSTA2 (gene 2939)
Nature of the test: LTEA_HepaRG_GSTA2: Life Technologies and Expression Analysis (LTEA) Assay for Glutathione S-Transferase (GSTA2) using HepaRG (AID 2283497). The method, boiled down:
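Differentiated human HepaRG cells were exposed in duplicate for 48 h in serum-free induction medium, 8 points from 100 uM top in half-log steps, 0.5% DMSO. GSTA2 mRNA was measured by TaqMan qRT-PCR, normalized to ACTB, GAPDH and POLR2A; bidirectional fit versus DMSO.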

Read-out in test [6]: Glutamate-cysteine ligase catalytic (GCLC), GCLC (gene 2729)
Kind of test: LTEA_HepaRG_GCLC: Life Technologies and Expression Analysis (LTEA) Assay for Glutamate-cysteine ligase catalytic (GCLC) using HepaRG (AID 2283498). The method, boiled down:
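Differentiated HepaRG cells exposed 48 h in serum-free induction medium, eight-point half-log series topping at 100 uM in 0.5% DMSO, duplicates. GCLC mRNA by qRT-PCR normalized to ACTB, GAPDH and POLR2A, fitted bidirectionally versus DMSO.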

Read-out in test [7]: growth arrest and DNA damage 45 (GADD45G), GADD45G (gene 10912)
Kind of test: LTEA_HepaRG_GADD45G: Life Technologies and Expression Analysis (LTEA) Assay for growth arrest and DNA damage 45 (GADD45G) using HepaRG (AID 2283499). The procedure, abridged:
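Human hepatic HepaRG line treated 48 h with chemicals (eight concentrations, half-log steps from 100 uM); transcript induction or repression of GADD45G scored by qRT-PCR versus DMSO vehicle.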

Read-out in test [8]: Glutamate-cysteine ligase regulatory (GCLM), GCLM (gene 2730)
Nature of the test: LTEA_HepaRG_GCLM: Life Technologies and Expression Analysis (LTEA) Assay for Glutamate-cysteine ligase regulatory (GCLM) using HepaRG (AID 2283500). The procedure, abridged:
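Differentiated HepaRG cells exposed 48 h in serum-free induction medium to eight half-log concentrations up to 100 uM (0.5% DMSO). GCLM mRNA by TaqMan qRT-PCR, normalized to ACTB, GAPDH and POLR2A; bidirectional fit versus DMSO.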

Read-out in test [9]: Glutathione S-transferase M3 (GSTM3), GSTM3 (gene 2947)
Nature of the test: LTEA_HepaRG_GSTM3: Life Technologies and Expression Analysis (LTEA) Assay for Glutathione S-transferase M3 (GSTM3) using HepaRG (AID 2283501). The method, boiled down:
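Changes in GSTM3 expression, an oxidative-stress marker, were scored by bidirectional curve fitting against 0.5% DMSO vehicle. Human HepaRG cultures received chemicals for 48 h in duplicate, highest concentration 100 uM with half-log dilutions.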

Read-out in test [10]: Heat shock 70 kDa protein 1 (HSPA1A), gene 3303
Kind of test: LTEA_HepaRG_HSPA1A: Life Technologies and Expression Analysis (LTEA) Assay for Heat shock 70 kDa protein 1 (HSPA1A) using HepaRG (AID 2283502). The method, boiled down: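 Human HepaRG cells in serum-free induction medium were exposed in duplicate for 48 h to 8 half-log concentrations, highest 100 uM, in 0.5% DMSO. HSPA1A mRNA read by TaqMan qRT-PCR, normalized to ACTB, GAPDH, POLR2A, fitted bidirectionally against DMSO.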

Read-out in test [11]: Hypoxia-inducible factor 1-alpha (Homo sapiens) (UniProt Q16665)
Kind of test: LTEA_HepaRG_HIF1A: Life Technologies and Expression Analysis (LTEA) Assay for Hypoxia-inducible factor 1 (HIF1A) Trancription factor using HepaRG (AID 2283503). The method, boiled down:
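Differentiated HepaRG cells in serum-free induction medium exposed 48 h, in duplicate, to 8-point half-log series from 100 uM in 0.5% DMSO. HIF1A mRNA measured by TaqMan qRT-PCR, normalized to ACTB/GAPDH/POLR2A, fitted bidirectionally versus DMSO.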

Read-out in test [12]: 3-Hydroxy-3-Methylglutaryl-CoA Synthase 2 (HMGCS2), HMGCS2 (gene 3158)
Kind of test: LTEA_HepaRG_HMGCS2: Life Technologies and Expression Analysis (LTEA) Assay for 3-Hydroxy-3-Methylglutaryl-CoA Synthase 2 (HMGCS2) using HepaRG (AID 2283504). The method, boiled down: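 Expression of HMGCS2 in human HepaRG liver cells is measured by qRT-PCR 48 h after dosing (highest 100 uM, half-log series, 0.5% DMSO). Values come from bidirectional concentration-response fitting with DMSO as baseline.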

Read-out in test [13]: HGF (gene 3082)
Nature of the test: LTEA_HepaRG_HGF: Life Technologies and Expression Analysis (LTEA) Assay for Hepatocyte Growth Facto (HGF) using HepaRG (AID 2283505). The procedure, abridged:
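Gain or loss of HGF mRNA in human HepaRG liver cells after 48 h chemical exposure; eight concentrations up to 100 uM with 0.5% DMSO vehicle, quantified by TaqMan qRT-PCR.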

Read-out in test [14]: Insulin Like Growth Factor 1 (IGF1), IGF1 (gene 3479)
Kind of test: LTEA_HepaRG_IGF1: Life Technologies and Expression Analysis (LTEA) Assay for Insulin Like Growth Factor 1 (IGF1) using HepaRG (AID 2283506). The procedure, abridged:
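Differentiated HepaRG cells in serum-free induction medium, exposed 48 h in duplicate to 8 half-log concentrations up to 100 uM in 0.5% DMSO. IGF1 mRNA by Fluidigm qRT-PCR, normalised to ACTB, GAPDH and POLR2A.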

Read-out in test [15]: Intercellular Adhesion Molecule 1 (ICAM1), ICAM1 (gene 3383)
Kind of test: LTEA_HepaRG_ICAM1: Life Technologies and Expression Analysis (LTEA) Assay for Intercellular Adhesion Molecule 1 (ICAM1) using HepaRG (AID 2283507). The procedure, abridged: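 Gain or loss of transcript in HepaRG hepatic cells is quantified by qRT-PCR after 48 h chemical exposure (up to 100 uM, half-log steps), with DMSO as baseline.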

Read-out in test [16]: Insulin-like growth factor-binding protein 1 (IGFBP1), IGFBP1 (gene 3484)
Nature of the test: LTEA_HepaRG_IGFBP1: Life Technologies and Expression Analysis (LTEA) Assay for Insulin-like growth factor-binding protein 1 (IGFBP1) using HepaRG (AID 2283508). The procedure, abridged: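 mRNA induction or loss was quantified by qRT-PCR after 48 h chemical exposure of human HepaRG cells, with 0.5% DMSO as vehicle and baseline. Concentration-response over eight points up to 100 uM.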

Read-out in test [17]: Interleukin 6 (IL6), IL6 (gene 3569)
Kind of test: LTEA_HepaRG_IL6: Life Technologies and Expression Analysis (LTEA) Assay for Interleukin 6 (IL6) using HepaRG (AID 2283509). The procedure, abridged: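 HepaRG cells exposed in duplicate for 48 h to eight half-log concentrations, top 100 uM, in 0.5% DMSO serum-free induction medium. mRNA measured by qRT-PCR, normalized to ACTB, GAPDH and POLR2A. Bidirectional fit versus DMSO.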

Read-out in test [18]: Interleukin 6 Receptor (IL6R), IL6R (gene 3570)
Kind of test: LTEA_HepaRG_IL6R: Life Technologies and Expression Analysis (LTEA) Assay for Interleukin 6 Receptor (IL6R) using HepaRG (AID 2283510).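 On AC50: TaqMan qRT-PCR signal normalized to ACTB GAPDH and POLR2A housekeeping genes.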 The method, boiled down:
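Differentiated HepaRG cells, plated 48 h, then exposed in duplicate for 48 h in serum-free induction medium to 8 half-log concentrations (top 100 uM, 0.5% DMSO). IL6R mRNA measured by TaqMan qRT-PCR, normalized to ACTB/GAPDH/POLR2A; bidirectional fit vs DMSO.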

Hypoxia-inducible factor 1-alpha (Homo sapiens), sequence (Q16665 whole entry, looked up): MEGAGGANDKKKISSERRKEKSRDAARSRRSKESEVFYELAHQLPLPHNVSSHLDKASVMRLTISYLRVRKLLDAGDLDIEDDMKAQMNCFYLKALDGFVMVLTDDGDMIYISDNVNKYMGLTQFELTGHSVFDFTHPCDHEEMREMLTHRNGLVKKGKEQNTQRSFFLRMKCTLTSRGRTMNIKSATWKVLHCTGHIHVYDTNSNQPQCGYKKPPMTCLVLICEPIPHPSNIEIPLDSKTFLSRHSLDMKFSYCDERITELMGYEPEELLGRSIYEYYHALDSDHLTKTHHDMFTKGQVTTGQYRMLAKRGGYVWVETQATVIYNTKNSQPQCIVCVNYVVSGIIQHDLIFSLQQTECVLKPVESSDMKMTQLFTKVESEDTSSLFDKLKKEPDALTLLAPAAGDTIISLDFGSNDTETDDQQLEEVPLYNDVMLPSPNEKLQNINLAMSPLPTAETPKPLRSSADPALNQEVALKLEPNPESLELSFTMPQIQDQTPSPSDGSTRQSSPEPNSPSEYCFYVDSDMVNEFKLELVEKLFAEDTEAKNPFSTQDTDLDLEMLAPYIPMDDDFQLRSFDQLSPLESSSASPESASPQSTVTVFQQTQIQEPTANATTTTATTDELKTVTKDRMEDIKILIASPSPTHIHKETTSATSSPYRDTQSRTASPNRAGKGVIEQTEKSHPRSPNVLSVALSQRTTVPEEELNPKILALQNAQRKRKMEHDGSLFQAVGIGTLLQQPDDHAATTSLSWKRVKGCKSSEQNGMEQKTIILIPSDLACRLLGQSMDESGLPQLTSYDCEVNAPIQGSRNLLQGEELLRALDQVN
Cytochrome P450 3A7 (Homo sapiens), sequence (P24462 whole entry, looked up): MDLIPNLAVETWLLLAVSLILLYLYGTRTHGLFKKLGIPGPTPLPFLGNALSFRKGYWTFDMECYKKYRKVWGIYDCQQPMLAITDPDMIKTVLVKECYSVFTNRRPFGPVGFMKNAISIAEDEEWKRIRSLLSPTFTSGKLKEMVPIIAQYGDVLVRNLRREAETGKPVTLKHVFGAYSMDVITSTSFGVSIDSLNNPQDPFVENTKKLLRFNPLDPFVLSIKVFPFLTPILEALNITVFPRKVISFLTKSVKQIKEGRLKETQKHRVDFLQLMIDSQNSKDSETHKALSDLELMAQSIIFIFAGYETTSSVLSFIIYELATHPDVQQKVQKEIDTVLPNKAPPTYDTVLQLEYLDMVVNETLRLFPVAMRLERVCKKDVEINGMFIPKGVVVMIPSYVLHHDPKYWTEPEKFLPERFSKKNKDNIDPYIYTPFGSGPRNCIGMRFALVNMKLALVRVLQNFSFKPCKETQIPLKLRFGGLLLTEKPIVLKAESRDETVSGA

For `Cc1oc(-c2ccccc2)nc1CCOc1ccc(C[C@H](Nc2ccccc2C(=O)c2ccccc2)C(=O)O)cc1`, the half-maximal activity concentration (AC50) in test [1] was 70 µM (active); in test [2] it was 25.7 µM (active); in [3], 23.1 µM (active); in [4], 23.4 µM (active); in test [5], 23.4 µM (active); in test [6], 64 µM (active). The half-maximal activity concentration (AC50) in [7] was 0.0219 µM (active); in [9], 27.9 µM (active); in test [10], 16.2 µM (active); in [11] it was 30.8 µM (active); in [12], 22.8 µM (active); in [13] it was 15.8 µM (active). In addition, the AC50 in [14] is 12.4 µM (active); in [15], 26.8 µM (active); in [16] it was 30.9 µM (active); in test [17], 26.3 µM (active); in test [18] it was 30.6 µM (active). The compound was called inactive in [8].
For `COCC(C)O` (stereo not drawn), the call in [1], in test [2], in [3], in [4], in test [5] and in test [6] was inactive. The compound was called inactive in [7], in test [8], in [9], in test [10], in test [11] and in test [12]. Also, the result in test [13], in [14], in [16], in test [17] and in [18] was inactive.
With `Cc1cc(CCN2CCN(c3nsc4ccccc34)CC2)cc2c1NC(=O)CC2(C)C`, the AC50 in test [1] was 9.92 µM (active); in [2], 79.5 µM (active); in test [3] it was 69.7 µM (active); in test [4], 80.6 µM (active); in test [5], 81.9 µM (active); in test [7], 76.8 µM (active). Moreover, the concentration at half-maximal activity (AC50) in [8] is 50 µM (active); in test [10], 50 µM (active); in test [12], 78 µM (active); in test [14] it was 70.5 µM (active); in test [16], 90.9 µM (active); in test [17], 79.3 µM (active). The AC50 in [18] was 84.7 µM (active). In addition, the result in [6], in test [9], in test [11], in test [13] and in test [15] was inactive.
